Bioassay records as filed in PubChem.
VACV mCherry inh: qHTS for Stage-Specific Inhibitors of Vaccinia Orthopoxvirus: mCherry Reporter Primary qHTS | Vaccinia virus mCherry reporter infection, fluorescence | Potency, µM (doses to about 36.5 µM), for the others: at the top dose activity change, negative = inhibition, actives largely listed as inhibitors | actives 0.63% (n = 310,000); calls by dose curve; tested in A549 cells; further: potency means the concentration at half of the fitted maximal effect; nearly all actives have a fitted effect of over 35% in size
FMDV antiviral: High Throughput Screening for Foot and Mouth Disease Virus Antivirals. FMDV antiviral cell-based qHTS. actives 1.2% (n = 410,000). Potency, µM (series often up to 57.9 µM), without a hit: at the top dose activity change, negative = inhibition, usual class: inhibitors; calls by dose curve; tested in HEK293T cells; further: read-out not given here; potency means the concentration at half of the fitted maximal effect; nearly all actives have a fitted effect of over 45% in size
VACV Venus inh: qHTS for Stage-Specific Inhibitors of Vaccinia Orthopoxvirus: Venus Reporter Primary qHTS. Vaccinia virus Venus reporter expression, fluorescence. actives 0.46% (n = 330,000). AID 720580, 2013. Potency, µM (top dose mostly 36.5 µM), inactives show top-dose activity change, negative = inhibition, usual class: inhibitors; calls by dose curve; tested in A549 cells; further: potency means the concentration at half of the fitted maximal effect; nearly all actives have a fitted effect of over 30% in size
LASV entry inh: qHTS for Inhibitors of binding or entry into cells for Lassa Virus; actives 1.2% (n = 300,000); AID 540256, 2011; Potency, µM (titrated, usually from 37.9 µM), inactives show at the highest dose activity change, negative = inhibition, hits mostly inhibitors; Lassa virus pseudotype entry inhibition, cell reporter; calls by dose curve; tested in HEK293 cells; further: potency means the concentration at half of the fitted maximal effect; nearly all actives have a fitted effect of over 50% in size
HCMV antiviral: qHTS Assay for inhibitors of the human cytomegalovirus (HCMV) | activity change, negative = inhibition, % at 57.5 µM | HFF cells, HCMV-luciferase reporter, 72 h; hits give low values | actives 4.5% (n = 410,000); in the data active means activity change below about -60%; inconclusive means no clear call, values can overlap the other calls; inactive means above about -39%
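After 16 h attachment at 37C, HFF cells received test compound and HCMV-luciferase (1 PFU/cell); reporter luminescence read 72 h later, data normalized against buffer-only and known inhibitor Salinomycin.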
MARV entry inh: qHTS for inhibitors of binding or entry into cells for Marburg Virus; Marburg virus pseudotyped entry inhibition, cell reporter; Potency, µM (top dose mostly 37.8 µM), for inactives: at the highest dose activity change, negative = inhibition, hits mostly inhibitors; actives 1.8% (n = 300,000); AID 540276, 2011; calls by dose curve; tested in HEK293 cells; further: potency means the concentration at half of the fitted maximal effect
* = called active by the depositor; [ ] = another dose, or the depositor's remark. In the library only some 6.5% were active in any assay of this set; here they are far more common. On the % scale 0 is the no-effect control and ±100 the full control effect.

Cc1sc2ncnc(N3CCN(CCOc4ccc(Cl)cc4)CC3)c2c1C was read as FMDV antiviral inconclusive, LASV entry inh inconclusive, HCMV antiviral -93* and MARV entry inh inconclusive.
`CC1CCN(S(=O)(=O)c2ccc3c(c2)C(=NO)c2cc(S(=O)(=O)N4CCC(C)CC4)ccc2-3)CC1` gave VACV mCherry inh 2.8µM*, FMDV antiviral inconclusive, VACV Venus inh inconclusive, LASV entry inh 2.5µM*, HCMV antiviral -99* and MARV entry inh inconclusive.
For C=CCNc1nc(-c2cccs2)c(CC(=O)O)s1 the results were VACV mCherry inh inconclusive, FMDV antiviral 6%, VACV Venus inh 5%, LASV entry inh 0%, HCMV antiviral -3 and MARV entry inh 15%[46.1 µM].
`COc1cc2c(cc1NC(=O)CN1C(=O)NC3(CCc4ccccc43)C1=O)oc1ccccc12` (stereo unspecified) gave VACV mCherry inh 10µM*, FMDV antiviral 0%, VACV Venus inh inconclusive, LASV entry inh inconclusive, HCMV antiviral -33 and MARV entry inh 12µM*.
`c1ccc2c(N3CCCC3)nc(-c3ccncc3)nc2c1` gave FMDV antiviral 14µM*, VACV Venus inh inconclusive, LASV entry inh -5%, HCMV antiviral -33 and MARV entry inh inconclusive.
Screening CC(=O)N(C)c1ccc(NC(=S)Nc2cccc3ccccc23)cc1 returned VACV mCherry inh inactive, FMDV antiviral -10%, VACV Venus inh -3%, LASV entry inh -1%, HCMV antiviral -71* and MARV entry inh inconclusive.
`C=C(C)CNC(=S)NNC(=O)CCn1c2cc(Cl)ccc2c2ccc(Cl)cc21` gave VACV mCherry inh inactive, FMDV antiviral -12%, VACV Venus inh -21%, LASV entry inh 0%, HCMV antiviral -24 and MARV entry inh inconclusive.
O=C(C1CCCCC1)N1C[C@H](O)[C@H](n2cc(-c3ccc(F)cc3)nn2)C[C@@H]1c1ccc(Cl)cc1 was read as MARV entry inh 7.9µM*.
Screening CCOC(=O)c1c(NC(=O)/C=C/c2ccc(OCC)c(OC)c2)sc2c1CCC2 returned VACV mCherry inh -8%, FMDV antiviral -10%, VACV Venus inh 5%, LASV entry inh 4%[46.1 µM], HCMV antiviral 10 and MARV entry inh 9%[46.1 µM].
For COc1cc2c(c(OC)c1OC)-c1ccc(O)cc1[C@@H](NC(C)=O)CC2 the results were VACV mCherry inh -12%, FMDV antiviral 7%, VACV Venus inh inconclusive and HCMV antiviral -78*.
CC(=O)N1c2ccc(S(=O)(=O)NCCC(=O)NCCc3ccc(Cl)cc3)cc2CC1C (stereo unspecified) was read as VACV mCherry inh 11%[7.34 µM], FMDV antiviral -26%, VACV Venus inh 15%[7.34 µM] and HCMV antiviral -61*.
`CC(C)c1ccc(/C=N/NC(=O)C(=O)NCCCN2CCOCC2)cc1` gave VACV mCherry inh inactive, FMDV antiviral -18%, VACV Venus inh -19%, LASV entry inh -1%, HCMV antiviral -62* and MARV entry inh -6%.
`CCCCn1cnc2c(SCc3cccc(F)c3)nc(N)nc21` gave VACV mCherry inh -3%, FMDV antiviral 24%, VACV Venus inh -2%, LASV entry inh 9%[46.1 µM], HCMV antiviral 44 and MARV entry inh -18%[46.1 µM].
For CCN(CC)CCNc1ncnc2c1[nH]c1ccc(OC)cc12 the results were MARV entry inh -3%.
COc1ccc(CNc2cc(-c3ccccc3C)ncn2)c(OC)c1 was read as FMDV antiviral 2%.
`CC(C)(Oc1ccc(Cl)cc1)C(=O)Nc1nc2ccc(S(C)(=O)=O)cc2s1` gave VACV mCherry inh inactive, FMDV antiviral -18%, VACV Venus inh -10%, LASV entry inh 18%[46.1 µM], HCMV antiviral 9 and MARV entry inh -13%[46.1 µM].
`COc1cc(C2CC(=O)Nc3c2c(=O)n(C)c(=O)n3C)cc(OC)c1OC` (stereo unspecified) gave VACV mCherry inh -6%, FMDV antiviral -14%, VACV Venus inh -2%, LASV entry inh 25%[46.1 µM] and HCMV antiviral 3.
For O=c1c(Cl)c(NCCCO)cnn1-c1nc2ccccc2[nH]1 the results were VACV mCherry inh -12%, FMDV antiviral 10%, VACV Venus inh 9%, LASV entry inh inconclusive, HCMV antiviral -98* and MARV entry inh inconclusive.
Screening COc1ccc(Nc2nccc3c2cc(-c2ccc(C(=O)N(C)C)cc2)n3C)c(OC)c1 returned HCMV antiviral -15.
C/C(=N\NC(=S)Nc1ccc(C)c(C)c1)c1ccc(N2CCOCC2)cc1 was read as FMDV antiviral -13% and HCMV antiviral -61*.
`O=C(NCCO)c1cc2c([nH]c3ccccc32)c(-c2ccccc2)n1` gave VACV mCherry inh inconclusive, FMDV antiviral -4%, VACV Venus inh -16%, LASV entry inh -12%, HCMV antiviral 69 and MARV entry inh -1%.
For CN(C)c1ccc(Nc2ncnc3ccc(Br)cc23)cc1 the results were FMDV antiviral 5% and HCMV antiviral -76*.
Screening Cc1nnc(SCc2nnc(-c3cccs3)o2)n1Cc1ccccc1 returned VACV mCherry inh inactive, FMDV antiviral -10%, VACV Venus inh -8%, LASV entry inh 7%, HCMV antiviral -7 and MARV entry inh -16%.
Screening CCOC(=S)SCc1cn2ccc(C)cc2n1 returned VACV mCherry inh -16%, FMDV antiviral -1%, VACV Venus inh -10%, LASV entry inh 22%, HCMV antiviral -65* and MARV entry inh -1%.
Screening O=C(CCN1C(=O)/C(=C/c2ccccc2)SC1=S)NCCc1ccc(O)cc1 returned FMDV antiviral -1%.
For COc1ccc(Nc2nc(N)c3cc(OC)c(OC)cc3n2)cc1 the results were VACV mCherry inh -16%[7.34 µM], FMDV antiviral -1%, VACV Venus inh -9%[7.34 µM], LASV entry inh 19%[46.1 µM], HCMV antiviral -36 and MARV entry inh 11µM*.
For COc1ccccc1Nc1c2c(nc3ccc(N)cc13)CCCC2 the results were FMDV antiviral -19% and HCMV antiviral -31.
Cc1ccc(N=C2C(=O)Nc3ccccc32)cc1 was read as VACV mCherry inh -5%, FMDV antiviral -10%, VACV Venus inh -12% and HCMV antiviral 16.
`COc1cc(C(=O)/C=C/c2cccnc2)c([N+](=O)[O-])cc1OC` gave VACV mCherry inh 13µM*, FMDV antiviral 14µM*, VACV Venus inh 11µM* and HCMV antiviral -100*.
For O=C1NC(=S)NC(=O)C1=Cc1cccc2cc3ccccc3cc12 the results were VACV mCherry inh inconclusive, FMDV antiviral 10µM*, VACV Venus inh 11µM* and HCMV antiviral -94*.
